# Inconclusive results are not listed. A call without a number means that no potency is given here. The source made the active and inactive calls. Unless noted, calls come from the whole dose curve; as a rule, active = well fitted curve in the direction sought with a large enough effect; inconclusive = small, poorly fitted or top-dose-only effect, or another doubt; inactive = no such curve, though single readings can be large; an effect the other way counts as inactive or inconclusive.
# Columns and labels:
# [1] = AP1 Signaling Pathway (AID 357; active = well fitted curve in either direction with a large enough effect, not every such curve was filed as active;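 note: ME-180 reporter cells stimulated with EGF at its EC50 level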)
# In short: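 Cells are seeded overnight, exposed to compound titrations and an EC50 level of EGF for 5 hours at 37 °C, then loaded with CCF4 dye for 2.5 hours. Beta-lactamase activity under the AP-1 element is read as a blue/green ratio.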
# [2] = Stat Signaling Pathway (AID 446; active = well fitted curve in either direction with a large enough effect, not every such curve was filed as active;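 note: ME-180 cervical cancer cells given 40 pM IL-6 alongside compound; SIE-controlled beta-lactamase reporter measured as 460/530 nm FRET emission ratio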)
# In short: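 FRET read-out (405 nm excitation, 460/530 nm emission) of a beta-lactamase reporter under a STAT-inducible element in ME-180 cervical carcinoma cells. Cells with compound receive 40 pM IL-6 for 5 h. Values are normalised to AC90 stimulation and AC90 JAK-inhibitor controls.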
# [3] = target: Glucocorticoid receptor (Homo sapiens) (UniProt P04150); test: GR-EFC Redistribution (AID 451; calls by dose curve; note: potency is the fitted concentration of half-maximal effect); settings: CHO-K1 GR-EFC translocation, beta-gal luminescence, 2 h
# Sequence of Glucocorticoid receptor (Homo sapiens) (P04150 whole entry, looked up, the tested form may be a part): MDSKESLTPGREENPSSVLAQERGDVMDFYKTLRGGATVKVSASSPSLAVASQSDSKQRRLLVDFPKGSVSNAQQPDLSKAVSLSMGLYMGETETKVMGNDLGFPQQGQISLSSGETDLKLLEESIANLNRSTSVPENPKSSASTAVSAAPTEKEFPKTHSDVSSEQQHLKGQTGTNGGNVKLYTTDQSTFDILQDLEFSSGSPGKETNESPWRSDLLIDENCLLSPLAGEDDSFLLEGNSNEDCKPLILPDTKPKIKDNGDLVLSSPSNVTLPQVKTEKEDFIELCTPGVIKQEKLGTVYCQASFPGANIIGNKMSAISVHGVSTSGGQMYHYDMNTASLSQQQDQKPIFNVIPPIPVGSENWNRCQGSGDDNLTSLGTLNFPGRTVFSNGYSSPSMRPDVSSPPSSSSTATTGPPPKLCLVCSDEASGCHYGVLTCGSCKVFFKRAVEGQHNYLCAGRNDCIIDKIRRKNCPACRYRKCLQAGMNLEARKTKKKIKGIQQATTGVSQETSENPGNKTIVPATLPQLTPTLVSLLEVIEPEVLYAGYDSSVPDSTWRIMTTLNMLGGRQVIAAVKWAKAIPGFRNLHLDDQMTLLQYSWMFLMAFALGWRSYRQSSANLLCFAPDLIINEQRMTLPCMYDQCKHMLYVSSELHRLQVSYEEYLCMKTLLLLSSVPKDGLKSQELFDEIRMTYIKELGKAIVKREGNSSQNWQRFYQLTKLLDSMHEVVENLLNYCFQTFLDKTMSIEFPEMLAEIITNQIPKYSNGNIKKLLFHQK
# In short: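 CHO-K1 cells expressing nuclear EA and GR-ED fragments of b-gal; compounds titrated up to 46 uM final, 2 h at 37 C. GR nuclear translocation read as complemented b-gal luminescence after 1 h RT detection.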
# [4] = target: Mitogen-activated protein kinase 10 (Mus musculus) (UniProt Q61831); test: JNK3 AlphaScreen Assay (AID 530; active = well fitted curve in either direction with a large enough effect, not every such curve was filed as active;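 note: kinase came from lysate of stimulated human HepG2 cells; signal reports phosphorylation of biotinylated GST-cJun 1-79 at Ser73 with 10 µM ATP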)
# In short: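 Activity was read by AlphaScreen after JNK3-containing HepG2 lysate (cytokine pre-activated) phosphorylated biotinylated GST-cJun with 10 uM ATP at room temperature. Phospho-Ser73 cJun antibody with Protein-A acceptor beads provided detection.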
# [5] = qHTS Assay for Lipid Storage Modulators (AID 1519; calls by dose curve); settings: Drosophila S3 cells, BODIPY lipid droplet/cell ratio, laser cytometry, cells loaded with oleic acid
# In short: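 Cells seeded at 5,000 per well were treated with compounds over a concentration series and loaded with oleic acid (400 uM, as added). Lipid droplet fluorescence (488 nm excitation, 500-530 nm channel) was read by laser-scanning cytometry and normalized to 20 uM Triacsin C.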
# [6] = target: Ubiquitin carboxyl-terminal hydrolase 1 (Homo sapiens) (UniProt O94782); test: Inhibitors of USP1/UAF1: Pilot qHTS (AID 504865);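 note: rhodamine fluorescence freed from ubiquitin-rhodamine substrate followed over time; top concentration of the series differs between compounds; nearly all actives have a fitted effect of over 35% in size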
# Sequence of Ubiquitin carboxyl-terminal hydrolase 1 (Homo sapiens) (O94782 whole entry, looked up): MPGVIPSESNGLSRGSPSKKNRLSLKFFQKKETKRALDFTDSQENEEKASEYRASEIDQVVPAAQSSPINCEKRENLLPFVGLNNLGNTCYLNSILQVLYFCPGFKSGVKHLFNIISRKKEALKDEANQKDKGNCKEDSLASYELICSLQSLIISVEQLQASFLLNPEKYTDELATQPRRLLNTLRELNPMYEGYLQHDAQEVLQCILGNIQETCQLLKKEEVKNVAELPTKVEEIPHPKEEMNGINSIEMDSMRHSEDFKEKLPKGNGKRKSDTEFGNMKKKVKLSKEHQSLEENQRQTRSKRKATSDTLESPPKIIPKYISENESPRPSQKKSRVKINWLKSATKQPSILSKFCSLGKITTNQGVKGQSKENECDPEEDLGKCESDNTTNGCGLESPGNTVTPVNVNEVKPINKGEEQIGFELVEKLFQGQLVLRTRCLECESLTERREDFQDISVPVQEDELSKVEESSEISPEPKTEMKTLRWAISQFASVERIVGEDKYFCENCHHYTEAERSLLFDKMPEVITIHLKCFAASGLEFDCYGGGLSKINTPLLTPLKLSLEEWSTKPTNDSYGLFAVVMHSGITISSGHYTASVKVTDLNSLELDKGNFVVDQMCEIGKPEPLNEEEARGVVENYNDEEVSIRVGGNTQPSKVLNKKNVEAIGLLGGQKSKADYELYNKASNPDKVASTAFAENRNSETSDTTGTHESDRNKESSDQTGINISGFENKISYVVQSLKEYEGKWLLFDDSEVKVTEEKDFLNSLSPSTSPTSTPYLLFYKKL
# In short: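 Kinetic fluorescence assay: 1nM USP1/UAF1, 15 min compound preincubation, then 150nM Ub-Rho; 480/540 nm.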
# [7] = target: 3',5'-cyclic-AMP phosphodiesterase 4B (Homo sapiens) (UniProt Q07343); test: qHTS Assay for Inhibitors of PDE-IV (AID 607; active = well fitted activation curve with a large enough effect in the main read-out, with a control signal flat, not every such curve was filed as active)
# Sequence of 3',5'-cyclic-AMP phosphodiesterase 4B (Homo sapiens) (Q07343 whole entry, looked up): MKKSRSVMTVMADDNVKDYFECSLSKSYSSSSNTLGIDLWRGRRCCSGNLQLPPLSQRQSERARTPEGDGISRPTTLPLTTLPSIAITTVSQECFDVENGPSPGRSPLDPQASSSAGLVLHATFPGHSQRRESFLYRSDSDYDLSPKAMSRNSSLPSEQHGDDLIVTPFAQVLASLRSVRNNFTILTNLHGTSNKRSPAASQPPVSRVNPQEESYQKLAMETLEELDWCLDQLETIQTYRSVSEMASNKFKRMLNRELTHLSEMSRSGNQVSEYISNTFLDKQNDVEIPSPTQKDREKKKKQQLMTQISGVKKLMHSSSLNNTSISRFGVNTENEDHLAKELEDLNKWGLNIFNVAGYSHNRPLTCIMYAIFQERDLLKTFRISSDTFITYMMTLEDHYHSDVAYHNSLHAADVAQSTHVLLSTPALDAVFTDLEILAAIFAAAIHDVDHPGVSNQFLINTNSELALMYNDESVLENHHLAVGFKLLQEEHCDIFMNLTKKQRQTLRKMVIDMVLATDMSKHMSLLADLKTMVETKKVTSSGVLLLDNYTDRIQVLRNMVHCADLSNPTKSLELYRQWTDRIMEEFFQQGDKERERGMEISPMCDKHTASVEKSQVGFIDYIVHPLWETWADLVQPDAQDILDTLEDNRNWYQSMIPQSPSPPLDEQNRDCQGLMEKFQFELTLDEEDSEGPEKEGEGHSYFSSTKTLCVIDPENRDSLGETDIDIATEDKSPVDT
# In short: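 Cell-based read-out of cAMP via a modified cyclic nucleotide-gated channel and membrane potential dye (535/590 nm) in HEK293 cells expressing PDE4 endogenously. Compounds tested up to 22.9 uM final; 100 uM RO 20-1724 reference.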
# [8] = NFAT Signaling Pathway (AID 444; active = well fitted curve in either direction with a large enough effect, not every such curve was filed as active;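 note: carbachol stimulus at about its EC50 of 1 µM final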); settings: Jurkat NFAT-bla M1, carbachol, beta-lactamase ratio, 5 h; at 17.2 µM (top of the series) unless noted
# In short: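 Jurkat cells with NFAT-driven β-lactamase reporter and co-expressed M1 receptor, stimulated with carbachol (final 1 uM, ~EC50), compound titration, 5 h at 37 °C. CCF4 loaded 1 h at RT; 460/530 nm ratio gave %activity and AC50.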
# [9] = target: Glucocorticoid receptor (Homo sapiens) (UniProt P04150); test: GR-GFP Redistribution (AID 450;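 active = compounds whose dose series gives a full or clear partial fitted curve of increased nuclear translocation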; note: potency is the fitted concentration of half-maximal effect); settings: U2OS GR-GFP nuclear translocation, laser cytometry, 2 h
# [10] = target: Luciferin 4-monooxygenase (Photinus pyralis) (UniProt P08659); test: Biochemical firefly luciferase enzyme assay for NPC (AID 624030);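 note: purified P. pyralis luciferase at 10 nM with luciferin and ATP substrate; nearly all actives have a fitted effect of over 70% in size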
# Sequence of Luciferin 4-monooxygenase (Photinus pyralis) (P08659 whole entry, looked up): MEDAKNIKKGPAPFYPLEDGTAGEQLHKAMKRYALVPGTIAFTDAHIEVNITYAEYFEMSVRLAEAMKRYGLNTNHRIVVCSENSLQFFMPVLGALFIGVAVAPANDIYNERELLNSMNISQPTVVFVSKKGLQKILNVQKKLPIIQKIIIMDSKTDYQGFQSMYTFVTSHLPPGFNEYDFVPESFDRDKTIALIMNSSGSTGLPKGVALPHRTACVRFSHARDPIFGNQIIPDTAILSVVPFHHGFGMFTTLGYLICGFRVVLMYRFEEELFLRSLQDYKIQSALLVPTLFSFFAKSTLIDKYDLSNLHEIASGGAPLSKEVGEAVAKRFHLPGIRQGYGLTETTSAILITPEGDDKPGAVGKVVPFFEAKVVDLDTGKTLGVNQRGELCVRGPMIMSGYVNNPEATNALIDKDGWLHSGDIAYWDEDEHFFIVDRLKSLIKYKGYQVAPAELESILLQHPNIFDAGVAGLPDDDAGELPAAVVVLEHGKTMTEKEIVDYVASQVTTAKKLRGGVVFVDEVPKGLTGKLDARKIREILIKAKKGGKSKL
# In short: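 Purified P. pyralis luciferase at 10 nM in 50 mM Tris Acetate (final), luminescence read within 5 minutes of enzyme addition to compounds. Activity normalised to PTC124 versus DMSO; concentration-response curves classed by r2, magnitude and activity.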
# [11] = S16 Schwann cell viability assay (CellTiter-Glo assay) (AID 624031);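 note: native untransfected S16 rat Schwann cells; cellular ATP luminescence as a viability measure; nearly all actives have a fitted effect of over 70% in size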
# In short: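 Parental S16 cells, 24 h compound, 37 °C. ATP-luminescence viability; DMSO = 0% activity, empty wells as reference; curves classified by fit quality and efficacy.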
# [12] = qHTS profiling for inhibitors of Plasmodium falciparum proliferation (AID 504749); note: nearly all actives have a fitted effect of over 60% in size; settings: P. falciparum in erythrocytes, SYBR Green DNA, 72 h
# In short: (§1)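 Each compound contacts P. falciparum-infected red blood cells for 72 h at 37 C; lysis buffer (Tris, EDTA, saponin, Triton X, SYBR Green I) is added and fluorescence measured next morning; values normalized to controls.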
# [13] = system: C2A; test: as above; settings: P. falciparum in erythrocytes, SYBR Green DNA, 72 h; series mostly up to 12.8 µM
# In short: as §1
# [14] = system: CP191; test: as above; settings: P. falciparum in erythrocytes, SYBR Green DNA, 72 h; series mostly up to 12.8 µM
# In short: as §1
# [15] = system: CP247; test: as above; settings: P. falciparum in erythrocytes, SYBR Green DNA, 72 h; series mostly up to 12.8 µM
# In short: as §1
# [16] = system: CP250; test: as above; settings: P. falciparum in erythrocytes, SYBR Green DNA, 72 h; series mostly up to 12.8 µM
# In short: as §1
# [17] = system: CP256; test: as above; settings: P. falciparum in erythrocytes, SYBR Green DNA, 72 h; series mostly up to 12.8 µM
# In short: as §1
# [18] = system: FAB9; test: as above; settings: P. falciparum in erythrocytes, SYBR Green DNA, 72 h; series mostly up to 12.8 µM
# In short: as §1
# [19] = system: JCK; test: as above; settings: P. falciparum in erythrocytes, SYBR Green DNA, 72 h; series mostly up to 12.8 µM
# In short: as §1
# [20] = system: PC49; test: as above; settings: P. falciparum in erythrocytes, SYBR Green DNA, 72 h; series mostly up to 12.8 µM
# In short: as §1
# [21] = measured here: cell count channel max response
# [22] = measured here: lipid channel max response
# [23] = at 12.8 µM (top of the series), parasite line A
# [24] = at 12.8 µM (top of the series), parasite line B
smiles,measurement,setting,value
Cn1c(-c2ccc3c(c2)OCO3)cc(=O)c2ccccc21,outcome,[1],inactive
same,outcome,[2],inactive
same,Potency,[3],> 20.6 µM (inactive)
same,Potency,[4],inactive
same,"activity change, negative = inhibition",[5]; at 25.7 µM (top of the series),2.22% (inactive)
same,max response,[5]; [21],-4.86%
same,max response,[5]; [22],-2.71%
same,Potency,[6],inactive
CN1CCC2(CC1)CCN(C(=O)c1ccncc1)CC2,outcome,[1],inactive
same,outcome,[2],inactive
same,Potency,[3],> 46 µM (inactive)
same,Potency,[4],inactive
same,outcome,[7],inactive
same,"activity change, negative = inhibition",[5]; at 57.5 µM (top of the series),-3.65% (inactive)
same,max response,[5]; [21],10.6%
same,max response,[5]; [22],6.89%
CCOC(=O)C1=C(C)NC(C)=C(C(=O)OC)[C@@H]1c1cccc([N+](=O)[O-])c1,outcome,[1],inactive
same,outcome,[2],inactive
same,Potency,[4],inactive
same,outcome,[7],inactive
same,"activity change, negative = inhibition",[5]; at 25.7 µM (top of the series),0.673% (inactive)
same,max response,[5]; [21],-15%
same,max response,[5]; [22],-22.2%
same,Potency,[6],inactive
Nc1ccn([C@@H]2CC[C@H](CO)O2)c(=O)n1,outcome,[1],inactive
same,outcome,[2],inactive
same,Potency,[4],inactive
same,outcome,[7],inactive
same,"activity change, negative = inhibition",[5]; at 25.7 µM (top of the series),-3.47% (inactive)
same,max response,[5]; [21],-4.3%
same,max response,[5]; [22],-6.51%
CCCCC[C@H](O)/C=C\[C@@H]1[C@H](O)CC(=O)[C@@H]1CCCCCCC(=O)O,outcome,[1],inactive
same,"activity change, negative = inhibition",[8],-1.09% (inactive)
same,outcome,[2],inactive
same,Potency,[9],> 20.6 µM (inactive)
same,Potency,[3],> 20.6 µM (inactive)
same,Potency,[4],inactive
same,outcome,[7],inactive
same,"activity change, negative = inhibition",[5]; at 25.7 µM (top of the series),-3.38% (inactive)
same,max response,[5]; [21],-5.83%
same,max response,[5]; [22],-11.1%
same,Potency,[6],inactive
same,Potency,[10],inactive
same,outcome,[11],inactive
same,"activity, negative = inhibition",[12]; [23],8.32% (inactive)
same,"activity, negative = inhibition",[12]; [24],1.76% (inactive)
same,Potency,[13],inactive
same,Potency,[14],inactive
same,Potency,[15],inactive
same,Potency,[16],inactive
same,Potency,[17],inactive
same,Potency,[18],inactive
same,Potency,[19],inactive
same,Potency,[20],inactive
CC(=O)O[C@H]1C[C@@]2(C)[C@H](C[C@@H](O)[C@H]3[C@@]4(C)CC[C@@H](O)[C@@H](C)[C@H]4CC[C@@]32C)C1=C(CCC=C(C)C)C(=O)O,outcome,[1],inactive
same,"activity change, negative = inhibition",[8],-11.2% (inactive)
same,outcome,[2],inactive
same,Potency,[9],> 20.6 µM (inactive)
same,Potency,[3],> 20.6 µM (inactive)
same,Potency,[4],inactive
same,outcome,[7],inactive
same,"activity change, negative = inhibition",[5]; at 25.7 µM (top of the series),-3.43% (inactive)
same,max response,[5]; [21],-3.61%
same,max response,[5]; [22],-6.42%
same,Potency,[6],inactive
same,Potency,[10],inactive
same,outcome,[11],inactive
same,"activity, negative = inhibition","[12]; at 28.7 µM (top of the series), parasite line A",7.93% (inactive)
same,"activity, negative = inhibition","[12]; at 28.7 µM (top of the series), parasite line B",2.16% (inactive)
same,Potency,[13],inactive
same,Potency,[14],inactive
same,Potency,[15],inactive
same,Potency,[16],inactive
same,Potency,[17],inactive
same,Potency,[18],inactive
same,Potency,[19],inactive
same,Potency,[20],inactive
CC1=C(C(=O)O)N2C(=O)[C@@H](NC(=O)[C@@H](N)c3ccc(O)cc3)[C@@H]2SC1,outcome,[1],inactive
same,"activity change, negative = inhibition",[8],-8.2% (inactive)
same,outcome,[2],inactive
same,Potency,[9],> 20.6 µM (inactive)
same,Potency,[3],> 20.6 µM (inactive)
same,Potency,[4],inactive
same,outcome,[7],inactive
same,"activity change, negative = inhibition",[5]; at 25.7 µM (top of the series),1.21% (inactive)
same,max response,[5]; [21],-1.1%
same,max response,[5]; [22],-2.01%
same,Potency,[6],inactive
same,Potency,[10],inactive
same,outcome,[11],inactive
same,"activity, negative = inhibition",[12]; [23],9.01% (inactive)
same,"activity, negative = inhibition",[12]; [24],1.57% (inactive)
same,Potency,[13],inactive
same,Potency,[14],inactive
same,Potency,[15],inactive
same,Potency,[16],inactive
same,Potency,[17],inactive
same,Potency,[18],inactive
same,Potency,[19],inactive
same,Potency,[20],inactive
